# The entries come from a sample that favours the strongest signals as a whole.
# B1: FaeGac (Escherichia coli) (protein)
# chain: WMTGDFNGSVDIGGSITADDYRQKWEWKVGTGLNGFGNVLNDLTNGGTKLTITVTGNKPILLGRTKEAFATPVTGGVDGIPHIAFTDYEGASVVLRKPDGETNKNGLAYFVLPMKNAGGTKVGSVKVNASYAGVLGRGGVTSADGELLSLFADGLSSIFYGGLPRGSELSAGSAAAARTKLFGSLSRDDILGQIQRVNANVTSLVDVAGSYRENMEYTDGNVVSAAYALGIANGQTIEATFNQAVTTSTQWSAPLNVAITYY
# B2: MIC1 (Neospora caninum), Q8WRS0 (protein)
# chain: AGAKTYGEASQPSASARSLQGALDTWCQEVFKKLCDDGYSKMCIPANQVVARQGLGRKDQQKLVWRCYDSAAFLAEGDENNVLSCVDDCGVSIPCPGGVDRDNSTHATRHDELSQLIKEGVVRYCSGFQAAANSYCNKRYPGTVARKSKGFGHKEPVKWRCYKPESLLFSVFSECVSNCGTTWSCPGGRLGTATNLDKKHFTDESGILQALTSVPKACPVGLVCLPRDQNPPACLDDNGNVPE
# B3: Lmo1413 (Listeria monocytogenes), Q8Y783 (protein)
# chain: MKHAKKSLFTFIIFMTILSITFNPFSAKAAPLMLNLPAPQVDQLYIGDDYITGKLQQEVPMHYPGNAAYVLFNNKQYNITDYTVENDVNFRLKLPKTLEAGDTLNYFTITGNVLDPVAYPGQESYKLAGPFSPIEKANIQVNYVDETNQTLATSDTLSGKLGETYTTSPKAIDGYQVKETPTNATGTYTTNTETIQINYVYEKTAVEGANVSVEYINEATNESIAPTETLSGKIGTTFQAEVKEIDGYELSQVPSNQSGTYTDQTQSVIFKYKKITTPDEVAKDVTVTYKDTKGNQLADPVILKGDIGSTFETEAKSFKGYKLTKTPSNHSSVFTSDSQEVEYVYSKDDAVITPPVTPVNPDKPIINPVKPVNPATSTVPNKNISKKNTTKTVNQTGKTSTALQLPKTGDSENNLPLIIGVSLLISGVYIFTTRRKRVK
# Assays:
# Assay in all cases: glycan array binding signal (z-score within array); higher = stronger binding
# Settings in all cases: glycan notation: IUPAC condensed, linker removed
# [1] = target: Fuc(a1-3)[Gal(b1-4)]GlcNAc
# Summary of the method: (§1)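 Glycan array data were curated from 3228 arrays in the Consortium for Functional Glycomics database and kept only where the protein sequence was available. Glycan names were converted to IUPAC-condensed notation, and columns mapping to the same glycan were averaged. The binding signal is a within-array Z-score, averaged across arrays of the same protein sequence at different concentrations or buffers and across linkers. Negative Z-scores can be read as non-binding.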
# Gal(a1-3)Gal(b1-3)GlcNAc = target: Gal(a1-3)Gal(b1-3)GlcNAc
# Summary of the method: as §1
# [2] = target: Gal(b1-4)GlcNAc(b1-3)Gal(b1-4)GlcNAc
# Summary of the method: as §1
# Gal3S6S(b1-4)GlcNAc6S = target: Gal3S6S(b1-4)GlcNAc6S
# Summary of the method: as §1
# Glc(a1-4)Glc = target: Glc(a1-4)Glc
# Summary of the method: as §1
# Glc(a1-6)Glc(a1-6)Glc = target: Glc(a1-6)Glc(a1-6)Glc
# Summary of the method: as §1
# Glc(b1-4)Glc = target: Glc(b1-4)Glc
# Summary of the method: as §1
# GlcA(b1-3)Gal = target: GlcA(b1-3)Gal
# Summary of the method: as §1
# [3] = target: GlcNAc(a1-3)Gal(b1-4)GlcNAc
# Summary of the method: as §1
# [4] = target: Man(a1-2)Man(a1-2)Man(a1-6)[Man(a1-3)]Man
# Summary of the method: as §1
# [5] = target: Man(a1-2)Man(a1-3)[Man(a1-6)]Man(a1-6)[Man(a1-2)Man(a1-3)]Man(b1-4)GlcNAc(b1-4)GlcNAc
# Summary of the method: as §1
# [6] = target: Neu5Ac(a2-3)Gal(b1-3)[Fuc(a1-4)]GlcNAc
# Summary of the method: as §1
# Neu5Ac(a2-3)Gal(b1-4)Glc = target: Neu5Ac(a2-3)Gal(b1-4)Glc
# Summary of the method: as §1
# [7] = target: Neu5Ac(a2-3)[GalNAc(b1-4)]Gal(b1-4)GlcNAc
# Summary of the method: as §1
# [8] = target: Neu5Gc(a2-3)Gal(b1-3)GlcNAc
# Summary of the method: as §1
# [9] = target: Gal(b1-3)GalNAc(b1-4)[Neu5Ac(a2-3)]Gal(b1-4)Glc
# Summary of the method: as §1
# [10] = target: Gal(b1-3)GlcNAc(b1-3)Gal(b1-4)Glc
# Summary of the method: as §1
# Neu(a2-3)Gal(b1-4)Glc = target: Neu(a2-3)Gal(b1-4)Glc
# Summary of the method: as §1
# [11] = target: Neu(a2-3)Gal6S(b1-4)[Fuc(a1-3)]GlcN(b1-3)Gal(b1-4)Glc
# Summary of the method: as §1
# [12] = target: Neu5Ac(a2-3)Gal(b1-4)[Fuc(a1-3)]GlcNAc(b1-3)Gal(b1-4)Glc
# Summary of the method: as §1
# [13] = target: Neu5Ac(a2-3)Gal(b1-4)[Fuc(a1-3)]GlcNAc6S(b1-3)Gal(b1-4)Glc
# Summary of the method: as §1
# [14] = target: Neu5Ac(a2-3)Gal6S(b1-4)[Fuc(a1-3)]GlcNAc(b1-3)Gal(b1-4)Glc
# Summary of the method: as §1
# [15] = target: Neu5Ac(a2-3)Gal6S(b1-4)[Fuc(a1-3)]GlcNAc6S(b1-3)Gal(b1-4)Glc
# Summary of the method: as §1
# [16] = target: Neu5Ac(a2-8)Neu5Ac(a2-8)Neu5Ac(a2-8)Neu5Ac(a2-8)Neu5Ac(a2-8)Neu5Ac(a2-8)Neu5Ac
# Summary of the method: as §1
# [17] = target: Neu5Ac(a2-8)Neu5Ac(a2-8)Neu5Ac(a2-8)Neu5Ac(a2-8)Neu5Ac(a2-8)Neu5Ac(a2-8)Neu5Ac(a2-8)Neu5Ac(a2-8)Neu5Ac
# Summary of the method: as §1
# [18] = target: Neu5Ac(a2-8)Neu5Ac(a2-8)Neu5Ac(a2-8)Neu5Ac(a2-8)Neu5Ac(a2-8)Neu5Ac(a2-8)Neu5Ac(a2-8)Neu5Ac(a2-8)Neu5Ac(a2-8)Neu5Ac(a2-8)Neu5Ac
# Summary of the method: as §1
# [19] = target: Neu5Ac9Ac(a2-6)Gal(b1-4)GlcNAc
# Summary of the method: as §1
# Gal(a1-3)Gal = target: Gal(a1-3)Gal
# Summary of the method: as §1
# [20] = target: Gal(a1-3)Gal(b1-4)[Fuc(a1-3)]GlcNAc(b1-2)Man(a1-3)[Gal(a1-3)Gal(b1-4)[Fuc(a1-3)]GlcNAc(b1-2)Man(a1-6)]Man(b1-4)GlcNAc(b1-4)GlcNAc
# Summary of the method: as §1
# Gal(a1-3)GalNAc = target: Gal(a1-3)GalNAc
# Summary of the method: as §1
# [21] = target: Gal(b1-3)GalNAc(b1-3)Gal(a1-4)Gal(b1-4)Glc
# Summary of the method: as §1
# [22] = target: Gal(b1-3)GlcNAc(b1-2)Man(a1-3)[Gal(b1-3)GlcNAc(b1-2)Man(a1-6)]Man(b1-4)GlcNAc(b1-4)GlcNAc
# Summary of the method: as §1
# [23] = target: Gal(b1-3)GlcNAc(b1-3)Gal(b1-3)GlcNAc
# Summary of the method: as §1
# [24] = target: Gal(b1-3)GlcNAc(b1-3)Gal(b1-4)[Fuc(a1-3)]GlcNAc(b1-6)[Gal(b1-3)GlcNAc(b1-3)]Gal(b1-4)Glc
# Summary of the method: as §1
# [25] = target: Gal(b1-3)[Fuc(a1-4)]GlcNAc(b1-2)Man(a1-3)[Gal(b1-3)[Fuc(a1-4)]GlcNAc(b1-2)Man(a1-6)]Man(b1-4)GlcNAc(b1-4)GlcNAc
# Summary of the method: as §1
# [26] = target: Gal(b1-3)[Fuc(a1-4)]GlcNAc(b1-3)Gal(b1-3)[Fuc(a1-4)]GlcNAc
# Summary of the method: as §1
# [27] = target: Gal(b1-3)[Neu5Ac(b2-6)]GalNAc
# Summary of the method: as §1
# [28] = target: Gal(b1-4)GlcNAc(b1-2)Man(a1-3)Man(b1-4)GlcNAc(b1-4)GlcNAc
# Summary of the method: as §1
# [29] = target: Gal(b1-4)GlcNAc(b1-2)Man(a1-3)[Man(a1-6)]Man(b1-4)GlcNAc(b1-4)GlcNAc
# Summary of the method: as §1
# Gal4S(b1-4)GlcNAc = target: Gal4S(b1-4)GlcNAc
# Summary of the method: as §1
# GlcA(b1-3)GlcNAc = target: GlcA(b1-3)GlcNAc
# Summary of the method: as §1
# GlcA(b1-6)Gal = target: GlcA(b1-6)Gal
# Summary of the method: as §1
# [30] = target: GlcNAc(a1-4)Gal(b1-4)GlcNAc(b1-3)Gal(b1-4)Glc
# Summary of the method: as §1
# [31] = target: GlcNAc(a1-6)Gal(b1-4)GlcNAc
# Summary of the method: as §1
# [32] = target: GlcNAc(b1-2)Gal(b1-3)GalNAc
# Summary of the method: as §1
# [33] = target: GlcNAc(b1-4)GlcNAc(b1-4)GlcNAc
# Summary of the method: as §1
# Kdn(a2-6)Gal(b1-4)GlcNAc = target: Kdn(a2-6)Gal(b1-4)GlcNAc
# Summary of the method: as §1
# [34] = target: Man(a1-3)[Man(a1-6)]Man(b1-4)GlcNAc(b1-4)GlcNAc
# Summary of the method: as §1
# [35] = target: Neu5Ac(a2-3)Gal(b1-4)GlcNAc(b1-2)Man(a1-3)[Neu5Ac(a2-6)Gal(b1-4)GlcNAc(b1-2)Man(a1-6)]Man(b1-4)GlcNAc(b1-4)GlcNAc
# Summary of the method: as §1
# [36] = target: Neu5Ac(a2-3)Gal(b1-4)[Fuc(a1-3)]GlcNAc(b1-3)Gal(b1-4)[Fuc(a1-3)]GlcNAc(b1-3)Gal(b1-4)[Fuc(a1-3)]GlcNAc
# Summary of the method: as §1
# [37] = target: Neu5Ac(a2-6)Gal(b1-4)GlcNAc(b1-3)GalNAc
# Summary of the method: as §1
# [38] = target: Neu5Ac(a2-6)GlcNAc(b1-4)GlcNAc(b1-4)GlcNAc
# Summary of the method: as §1
# Neu5Gc(a2-3)Gal(b1-4)Glc = target: Neu5Gc(a2-3)Gal(b1-4)Glc
# Summary of the method: as §1
binder,measurement,setting,value
B1,glycan array binding signal (z-score),[1],-0.598
same,glycan array binding signal (z-score),Gal(a1-3)Gal(b1-3)GlcNAc,-0.126
same,glycan array binding signal (z-score),[2],-0.084
same,glycan array binding signal (z-score),Gal3S6S(b1-4)GlcNAc6S,1.17
same,glycan array binding signal (z-score),Glc(a1-4)Glc,5.96
same,glycan array binding signal (z-score),Glc(a1-6)Glc(a1-6)Glc,6.71
same,glycan array binding signal (z-score),Glc(b1-4)Glc,4.43
same,glycan array binding signal (z-score),GlcA(b1-3)Gal,-0.705
same,glycan array binding signal (z-score),[3],0.229
same,glycan array binding signal (z-score),[4],3.1
same,glycan array binding signal (z-score),[5],0.527
same,glycan array binding signal (z-score),[6],0.445
same,glycan array binding signal (z-score),Neu5Ac(a2-3)Gal(b1-4)Glc,-0.81
same,glycan array binding signal (z-score),[7],-0.863
same,glycan array binding signal (z-score),[8],-0.826
B2,glycan array binding signal (z-score),[9],-0.344
same,glycan array binding signal (z-score),[10],-0.441
same,glycan array binding signal (z-score),Neu(a2-3)Gal(b1-4)Glc,-0.422
same,glycan array binding signal (z-score),[11],-0.441
same,glycan array binding signal (z-score),[12],-0.359
same,glycan array binding signal (z-score),[13],0.848
same,glycan array binding signal (z-score),[14],6.08
same,glycan array binding signal (z-score),[15],4.92
same,glycan array binding signal (z-score),[16],0.538
same,glycan array binding signal (z-score),[17],-0.166
same,glycan array binding signal (z-score),[18],-0.291
same,glycan array binding signal (z-score),[19],-0.428
B3,glycan array binding signal (z-score),Gal(a1-3)Gal,-0.219
same,glycan array binding signal (z-score),[20],0.065
same,glycan array binding signal (z-score),Gal(a1-3)GalNAc,-0.056
same,glycan array binding signal (z-score),[21],-0.2
same,glycan array binding signal (z-score),[22],-0.218
same,glycan array binding signal (z-score),[23],-0.215
same,glycan array binding signal (z-score),[24],-0.158
same,glycan array binding signal (z-score),[25],1.29
same,glycan array binding signal (z-score),[26],-0.139
same,glycan array binding signal (z-score),[27],2.02
same,glycan array binding signal (z-score),[28],-0.199
same,glycan array binding signal (z-score),[29],-0.229
same,glycan array binding signal (z-score),Gal4S(b1-4)GlcNAc,-0.075
same,glycan array binding signal (z-score),Glc(a1-4)Glc,2.23
same,glycan array binding signal (z-score),GlcA(b1-3)GlcNAc,1.78
same,glycan array binding signal (z-score),GlcA(b1-6)Gal,0.693
same,glycan array binding signal (z-score),[3],1.66
same,glycan array binding signal (z-score),[30],-0.095
same,glycan array binding signal (z-score),[31],1.42
same,glycan array binding signal (z-score),[32],2.98
same,glycan array binding signal (z-score),[33],0.095
same,glycan array binding signal (z-score),Kdn(a2-6)Gal(b1-4)GlcNAc,-0.144
same,glycan array binding signal (z-score),[34],-0.231
same,glycan array binding signal (z-score),[35],-0.29
same,glycan array binding signal (z-score),[36],0.379
same,glycan array binding signal (z-score),[37],-0.219
same,glycan array binding signal (z-score),[38],-0.222
same,glycan array binding signal (z-score),[19],-0.263
same,glycan array binding signal (z-score),Neu5Gc(a2-3)Gal(b1-4)Glc,-0.252

# Source: the supplement of paper PMC8728848
